From PubChem BioAssay (NCATS)
Records with an inconclusive call do not appear. Activity calls are given as the source filed them. Calls follow the shape of the dose curve; as a rule, active = well fitted cell-killing curve with a large enough effect; inconclusive = small, poorly fitted or top-dose-only effect; inactive = flat fitted curve, though single readings scatter.

Legend:
[1] = Cell Viability - LYMP2-025 (AID 976); also: series mostly up to about 92 µM
In short: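 Human lymphoblastoid LYMP2-025 cells, 2500/well, exposed 24 h at 37 C in complete medium in 1536-well qHTS. Viability as cellular ATP by CellTiter-Glo luminescence; AC50 from Hill fits of concentration-response data.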

[2] = Cell Viability - LYMP2-002 (AID 977);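 also: series mostly up to about 92 µM; compound exposure lasted 24 h at 37 °C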
From the text: NIH Chemical Genomics Center [NCGC]
NIH Molecular Libraries Screening Centers Network [MLSCN]
National Institutes of Environmental Health Sciences [NIEHS]
National Toxicology Program [NTP]
We have developed a 1536-well cell-based assay for quantitative high throughput screening (qHTS) against a number of cell lines to determine in vitro cytotoxicity of small molecules. This particular assay uses a human lymphoblastoid cell line (LYMP2-002) purchased from Coriell Institute for Medical Research.
NCGC Assay Protocol Summary:
The CellTiter-Glo luminescent cell viability assay (Promega) is a homogeneous method to measure the number of viable cells in culture. The end point readout of this assay is based on quantitation of intracellular ATP, an indicator of metabolic activity, using the luciferase reaction. Luciferase catalyzes the oxidation of beetle Luciferin to oxyluciferin and light in the presence of ATP. The luminescent signal is proportional to amount of ATP present.
Using the CellTiter-Glo luminescent cell viability assay, the amount of cellular ATP was measured in the lymphoblastoid cell line with complete culture medium following compound treatment for 24 hours. The assay was performed in opaque white Kalypsys 1536-well plates. In the screen, tetraoctylammonium bromide was used as positive control. Library compounds were measured for their ability to cause acute toxicity in the cell line, as reflected by a decrease in intracellular ATP levels, in a concentration-dependent manner. […] AC50 values were determined from concentration-response data modeled with the standard Hill equation.
qHTS protocol for CellTiter Glo lymphoblastoid cellular assay
[Step] [Parameter] [Value] [Description]
1. Reagent; 5 uL; 2500 lymphoblastoid cells/well
2. Time; 5 hr; 37 C incubation
4. Controls; 23 nL; Tetraoctylammonium bromide 6.4pM to 92 uM
5. Time; 24 hr; 37 C incubation
6. Reagent; 5 uL; CellTiter Glo reagent
7. Time; 30 min; Room Temperature
8. Detection; Luminescence; Viewlux plate reader
Keywords: cell viability, cytotoxicity, lymphoblastoid cell line, luminescence, NTPHTS, NTPHTS_NCGC, NIEHS, DSSTox, MLSMR, MLSCN, NIH Roadmap, qHTS, NCGC

[3] = Cell Viability - LYMP2-006 (AID 978); also: series mostly up to about 92 µM; nearly all actives have a fitted effect of over 60% in size
In short: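 qHTS, 1536-well; 2500 cells/well, 5 hr 37 C; cpd 24 hr 37 C; CellTiter-Glo 30 min RT; luminescence. Tetraoctylammonium bromide pos. ctrl. AC50 via Hill eqn.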

[4] = Cell Viability - LYMP2-007 (AID 979);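 also: cells exposed to compound for 24 h before reading; nearly all actives have a fitted effect of over 60% in size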
In short: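 Human lymphoblastoid LYMP2-007 cells (2500/well) preincubated 5 h at 37 C, then treated 24 h at 37 C in complete medium. Viability by CellTiter-Glo ATP luminescence after 30 min at room temperature; AC50 from Hill fits.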

[5] = Cell Viability - LYMP2-008 (AID 980); also: nearly all actives have a fitted effect of over 60% in size
In short: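 LYMP2-008 lymphoblastoid cells (2500/well) plated 5 h, then treated 24 h at 37 C in complete medium. Viability read as intracellular ATP by CellTiter-Glo luminescence after 30 min at room temperature; AC50 from Hill fits.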

[6] = Cell Viability - LYMP2-010 (AID 981); also: nearly all actives have a fitted effect of over 55% in size
In short: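 Human lymphoblastoid LYMP2-010 cells (2500/well) treated 24 h at 37 C in complete medium; viability read as intracellular ATP by CellTiter-Glo luminescence. AC50 from Hill fits of concentration-response data; tetraoctylammonium bromide positive control.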

[7] = Cell Viability - LYMP2-016 (AID 984); also: nearly all actives have a fitted effect of over 55% in size
In short: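 qHTS, 1536-well: 2500 LYMP2-016 cells/well, 5 hr 37 C, compound added, 24 hr 37 C, CellTiter-Glo 30 min RT, luminescence. Tetraoctylammonium bromide positive control. AC50 via Hill fit.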

[8] = Cell Viability - LYMP2-018 (AID 985);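 also: compound exposure lasted 24 hr at 37 °C; nearly all actives have a fitted effect of over 50% in size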
In short: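 Human lymphoblastoid LYMP2-018 cells, 2500/well, settled 5 hr at 37 C then exposed to compound 24 hr at 37 C; intracellular ATP measured by CellTiter-Glo luminescence. AC50 from Hill-equation concentration-response fits.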

[9] = Cell Viability - LYMP2-012 (AID 982);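 also: cellular ATP by luciferase luminescence where a drop means cytotoxicity; cells exposed to compound for one day before reading; nearly all actives have a fitted effect of over 55% in size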
[10] = Cell Viability - LYMP2-014 (AID 983); also: series mostly up to about 92 µM; nearly all actives have a fitted effect of over 50% in size
In short: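 LYMP2-014 human lymphoblastoid cells, 2500/well, treated 24 h at 37 C in complete medium; viability by CellTiter-Glo ATP luminescence after 30 min at room temperature. AC50 from Hill fits of qHTS concentration-response; tetraoctylammonium bromide positive control.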

Measured: outcome

C=Cc1ccccc1
not listed: [9] | [10]
inactive: all other assays above

CN(C)Cc1ccccc1
inactive: all assays above

COC(C)=O
inactive: all assays above

O=C(O)CC(O)(CC(=O)O)C(=O)O
not listed: [4] | [5] | [6]
inactive: all other assays above

CCCCCCCCCC(=O)O
inactive: all assays above
